According to PubChem BioAssay AID1159580 (chemical genetic matrix, 2015):
Several values for one entry are separate records, joined by “and”; a condition that tells them apart may be missing. Equal values may be shown once. Out of some 5,500 compounds screened, about 2,000 (36%) were called active. Another 18% or so got no clear call; they are omitted. Cut-off read from the data, not from the text of the source: active = normalized growth mostly below about 0.91 (no sharp cut-off); inconclusive = no clear call, values can overlap the other calls; inactive = mostly above about 0.92. The list shows a part of the results.

Experiment: chemical genetic growth profiling, strain panel (AID 1159580);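 note: tested at 20 µM; growth read once vehicle control cultures reached saturation at 30 °C; 1 = growth at the plate median or of vehicle wells; lower values mean less growth of the strain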
Settings: S. cerevisiae deletion strains, growth OD

Measured: normalized growth

Nc1ccc(S(=O)(=O)Nc2cnc3ccccc3n2)cc1
inactive: locus YAL013W, strain DEP1, stronger effect = lower value 0.994 | locus YAL021C, strain ccr4, stronger effect = lower value 1.01 | locus YAL026C, strain drs2, stronger effect = lower value 1 | locus YAL030W, strain snc1, stronger effect = lower value 1.02 | locus YBL061C, strain skt5, stronger effect = lower value 1 | locus YBR009C, strain hhf1, stronger effect = lower value 0.973 | locus YBR021W, strain FUR4, stronger effect = lower value 0.999 | locus YBR023C, strain chs3, stronger effect = lower value 1.02 | locus YBR171W, strain sec66, stronger effect = lower value 1.02 | locus YBR229C, strain ROT2, stronger effect = lower value 0.957 | locus YBR231C, strain swc5, stronger effect = lower value 1.01 | locus YBR279W, strain paf1, stronger effect = lower value 1.01 | locus YCL011C, strain gbp2, stronger effect = lower value 1.01 | locus YCL016C, strain dcc1, stronger effect = lower value 1 | locus YCL029C, strain bik1, stronger effect = lower value 0.983 | locus YCL061C, strain MRC1, stronger effect = lower value 1.02 | locus YCL069W, strain vba3, stronger effect = lower value 1.02 | locus YCR088W, strain abp1, stronger effect = lower value 1.01 | locus YDL005C, strain med2, stronger effect = lower value 1.02 | locus YDL035C, strain GPR1, stronger effect = lower value 1 | locus YDL040C, strain nat1, stronger effect = lower value 1.01 | locus YDL074C, strain BRE1, stronger effect = lower value 0.977 | locus YDL101C, strain DUN1, stronger effect = lower value 0.989 | locus YDL134C, strain PPH21, stronger effect = lower value 1.01 | locus YDL185W, strain tfp1, stronger effect = lower value 0.974 | locus YDL192W, strain arf1, stronger effect = lower value 0.973 | locus YDR001C, strain nth1, stronger effect = lower value 1.02 | locus YDR069C, strain doa4, stronger effect = lower value 1.03 | locus YDR101C, strain arx1, stronger effect = lower value 1 | locus YDR137W, strain rgp1, stronger effect = lower value 0.993 | locus YDR150W, strain NUM1, stronger effect = lower value 0.991 | locus YDR159W, strain sac3, stronger effect = lower value 0.955 | locus YDR162C, strain NBP2, stronger effect = lower value 0.999 | locus YDR195W, strain ref2 1.01 | locus YDR297W, strain sur2, stronger effect = lower value 1.02 | locus YDR318W, strain mcm21, stronger effect = lower value 0.995 | locus YDR334W, strain swr1, stronger effect = lower value 1.02 | locus YDR335W, strain msn5, stronger effect = lower value 1.01 | locus YDR388W, stronger effect = lower value 0.986 | locus YDR392W, strain spt3, stronger effect = lower value 0.942 | locus YDR502C, strain sam2, stronger effect = lower value 0.978 | locus YEL003W, strain gim4, stronger effect = lower value 1.02 | locus YEL037C, strain rad23, stronger effect = lower value 1.01 | locus YEL061C, strain CIN8 (second series), stronger effect = lower value 1.01 | locus YEL061C, strain CIN8, stronger effect = lower value 0.981 | locus YER015W, strain faa2, stronger effect = lower value 1 | locus YER016W, strain bim1, stronger effect = lower value 0.962 | locus YER110C, stronger effect = lower value 0.981 | locus YER111C, strain swi4, stronger effect = lower value 1.02 | locus YER155C, strain BEM2 (second series), stronger effect = lower value 0.981 | locus YER155C, strain BEM2, stronger effect = lower value 0.996 | locus YER167W, strain BCK2, stronger effect = lower value 0.993 | locus YFR010W, strain ubp6, stronger effect = lower value 1.04 | locus YGL078C, strain dbp3, stronger effect = lower value 0.99 | locus YGL086W, strain mad1, stronger effect = lower value 0.983 | locus YGL167C, strain pmr1, stronger effect = lower value 1.01 | locus YGL173C, strain kem1, stronger effect = lower value 1.01 | locus YGL227W, strain vid30, stronger effect = lower value 1.02 | locus YGL240W, strain doc1, stronger effect = lower value 1.03 | locus YGL248W, strain PDE1, stronger effect = lower value 0.972 | locus YGL253W, strain hxk2, stronger effect = lower value 1.02 | locus YGR135W, strain pre9, stronger effect = lower value 0.992 | locus YGR252W, strain gcn5, stronger effect = lower value 0.988 | locus YHR013C, strain ard1, stronger effect = lower value 1 | locus YHR027C, strain rpn1, stronger effect = lower value 1.01 | locus YHR030C, strain SLT2, stronger effect = lower value 1 and 0.974 | locus YHR079C, strain IRE1 (second series), stronger effect = lower value 0.989 | locus YHR079C, strain IRE1, stronger effect = lower value 0.957 | locus YHR094C, strain hxt1, stronger effect = lower value 0.985 | locus YHR129C, strain ARP1, stronger effect = lower value 0.989 | locus YHR142W, strain chs7, stronger effect = lower value 1.05 | locus YHR200W, strain rpn10, stronger effect = lower value 0.967 | locus YIL066C, strain RNR3, stronger effect = lower value 0.978 | locus YIL073C, strain SPO22, stronger effect = lower value 1.02 | locus YIL125W, strain kgd1, stronger effect = lower value 0.981 | locus YIR030C, strain dcg1, stronger effect = lower value 0.981 | locus YJL092W, strain hpr5, stronger effect = lower value 0.996 | locus YJL095W, strain BCK1 (second series), stronger effect = lower value 1.02 | locus YJL095W, strain BCK1, stronger effect = lower value 0.965 and 0.98 | locus YJL115W, strain asf1, stronger effect = lower value 1.02 | locus YJL129C, strain trk1, stronger effect = lower value 1.01 | locus YJL134W, strain LCB3, stronger effect = lower value 0.993 | locus YJL154C, strain vps35, stronger effect = lower value 1.02 | locus YJL164C, strain tpk1, stronger effect = lower value 0.996 | locus YJL166W, strain qcr8, stronger effect = lower value 1.02 | locus YJL168C, strain set2, stronger effect = lower value 0.976 | locus YJL187C, strain SWE1 (second series), stronger effect = lower value 0.964 | locus YJL187C, strain SWE1, stronger effect = lower value 1.01 | locus YJR043C, strain POL32, stronger effect = lower value 1.02 | locus YJR066W, strain TOR1, stronger effect = lower value 0.918
